Consider eleven compounds from ChEMBL document CHEMBL3988442, “University of Dundee, Small-Polar-MMV Screening Library” (2021).

The structures appear in SMILES notation. For some of these results: Entries with a potency or affinity are not part of this list.

Common to all, as to design: scale not given: direction of the effect not stated beside the values
Experiment [1] concerns the target Protein translocase subunit SecA (Escherichia coli (strain K12)) (UniProt P10408). Kind of experiment: Assay to Identify E. coli SecA ATPase Inhibitors. The class given is functional. The following applies: 30 µM.
Experiment [2] deals with T1, Ubiquitin-activating enzyme e1, putative (Leishmania donovani (strain BPK282A1)) (UniProt E9BSI1).
T1 sequence (whole entry): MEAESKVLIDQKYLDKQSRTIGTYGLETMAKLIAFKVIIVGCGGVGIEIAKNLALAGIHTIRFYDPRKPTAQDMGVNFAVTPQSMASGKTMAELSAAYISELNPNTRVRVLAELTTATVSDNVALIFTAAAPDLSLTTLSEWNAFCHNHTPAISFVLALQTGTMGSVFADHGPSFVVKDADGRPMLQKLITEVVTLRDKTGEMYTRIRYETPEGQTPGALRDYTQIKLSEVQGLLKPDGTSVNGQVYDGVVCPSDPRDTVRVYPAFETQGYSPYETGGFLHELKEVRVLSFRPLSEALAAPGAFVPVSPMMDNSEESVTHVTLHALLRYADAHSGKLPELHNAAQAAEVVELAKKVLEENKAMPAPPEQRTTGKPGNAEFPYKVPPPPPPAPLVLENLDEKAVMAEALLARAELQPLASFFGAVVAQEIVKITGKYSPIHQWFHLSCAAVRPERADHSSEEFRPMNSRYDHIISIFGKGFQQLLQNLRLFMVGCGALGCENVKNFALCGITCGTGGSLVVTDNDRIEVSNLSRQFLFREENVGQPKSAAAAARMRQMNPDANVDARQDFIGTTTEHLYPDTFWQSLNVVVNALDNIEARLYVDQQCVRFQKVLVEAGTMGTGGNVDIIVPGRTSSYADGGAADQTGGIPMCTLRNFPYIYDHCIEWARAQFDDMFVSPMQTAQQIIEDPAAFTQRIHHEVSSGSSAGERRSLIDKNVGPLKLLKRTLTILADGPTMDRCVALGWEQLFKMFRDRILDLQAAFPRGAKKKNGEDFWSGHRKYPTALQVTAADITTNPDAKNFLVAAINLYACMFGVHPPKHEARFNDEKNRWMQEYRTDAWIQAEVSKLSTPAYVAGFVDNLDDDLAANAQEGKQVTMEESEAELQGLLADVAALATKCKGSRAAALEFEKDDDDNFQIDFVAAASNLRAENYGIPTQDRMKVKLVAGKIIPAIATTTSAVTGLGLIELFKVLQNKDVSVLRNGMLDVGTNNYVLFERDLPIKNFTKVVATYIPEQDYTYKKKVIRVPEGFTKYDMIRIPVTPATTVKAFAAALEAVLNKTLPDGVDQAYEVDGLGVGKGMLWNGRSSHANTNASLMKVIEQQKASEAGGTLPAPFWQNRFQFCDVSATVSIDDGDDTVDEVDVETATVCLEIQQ
Put plainly: Leishmania donovani Ubiquitin Activating Enzyme (LdE1). The following applies: 30 µM. The class given is functional.

The target in experiment [3] is AMP-activated protein kinase, AMPK (Homo sapiens) (UniProt P54646+O43741+P54619+Q9UGJ0+Q9Y478+Q13131+Q9UGI9). Kind of experiment: AMP-dependent Kinase enzyme assay. An in vitro enzyme assay that detects ADP turnover that is directly proportional to AMPK activity. This uses naive AMPK that is activated during the assay with MK-8722. Conditions: 30 µM. The class given is functional.

In experiment [4] the target is Sialic acid-binding Ig-like lectin 9 (Homo sapiens) (UniProt Q9Y336). Kind of experiment: Hs-Siglec9 ALPHAscreen SOP 20170721. The following applies: 10 µM. (In Alpha technology, singlet oxygen from a donor bead excites a nearby acceptor bead.)
For the next experiment, the system named is Trypanosoma cruzi. Kind of experiment: Trypanosoma cruzi phosphomannomutase and mannose-1-phosphate guanylyltransferase assay. The format is functional. Conditions: 10 µM.
Experiment [5] has as its target T2, Arginase-2, mitochondrial (Homo sapiens) (UniProt P78540).
T2 sequence (whole entry): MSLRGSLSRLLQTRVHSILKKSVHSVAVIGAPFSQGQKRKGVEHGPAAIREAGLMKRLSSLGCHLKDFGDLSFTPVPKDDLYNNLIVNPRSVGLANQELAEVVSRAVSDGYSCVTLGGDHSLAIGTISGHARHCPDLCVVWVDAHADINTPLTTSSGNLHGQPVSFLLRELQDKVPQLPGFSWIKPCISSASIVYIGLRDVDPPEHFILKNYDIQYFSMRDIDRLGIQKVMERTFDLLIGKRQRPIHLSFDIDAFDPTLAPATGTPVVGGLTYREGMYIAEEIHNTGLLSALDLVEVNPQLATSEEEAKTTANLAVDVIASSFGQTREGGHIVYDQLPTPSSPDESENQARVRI
Put plainly: in vitro enzyme assay to detect the production of urea directly proportional to the activity of Arginase II. Note: in the data most compounds retested in dose-response had high values. The format is functional. The following applies: 33.3 µM.

Experiment [6] deals with T3, Proteasome subunit beta (Trypanosoma cruzi) (UniProt O96673).
T3 sequence (whole entry): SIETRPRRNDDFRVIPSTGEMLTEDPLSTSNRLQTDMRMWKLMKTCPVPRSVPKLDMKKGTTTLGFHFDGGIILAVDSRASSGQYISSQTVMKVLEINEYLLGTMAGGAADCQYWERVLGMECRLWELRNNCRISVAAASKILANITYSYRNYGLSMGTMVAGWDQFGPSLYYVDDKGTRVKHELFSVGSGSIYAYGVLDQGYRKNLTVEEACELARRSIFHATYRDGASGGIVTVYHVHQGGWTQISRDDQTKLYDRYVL
Kind of experiment: Trypanosoma cruzi proteasome chymotrypsin-like activity (TcProtChymo) assay. Note: in the data most compounds retested in dose-response had high values. The following applies: 9.37 µM. The format is functional.

For a further experiment, the species on record is Homo sapiens. Kind of experiment: To identify inhibition of the IFN signalling (Jak-Stat) pathway via expression of an eGFP reporter gene under the control of an IFN-stimulated response element (ISRE) containing MxA promoter. The format is functional. The following applies: 30 µM.
Experiment [7] has as its target T4, Tyrosyl-tRNA synthetase, putative (Trypanosoma cruzi (strain CL Brener)) (UniProt Q4DSP6).
T4 sequence (whole entry): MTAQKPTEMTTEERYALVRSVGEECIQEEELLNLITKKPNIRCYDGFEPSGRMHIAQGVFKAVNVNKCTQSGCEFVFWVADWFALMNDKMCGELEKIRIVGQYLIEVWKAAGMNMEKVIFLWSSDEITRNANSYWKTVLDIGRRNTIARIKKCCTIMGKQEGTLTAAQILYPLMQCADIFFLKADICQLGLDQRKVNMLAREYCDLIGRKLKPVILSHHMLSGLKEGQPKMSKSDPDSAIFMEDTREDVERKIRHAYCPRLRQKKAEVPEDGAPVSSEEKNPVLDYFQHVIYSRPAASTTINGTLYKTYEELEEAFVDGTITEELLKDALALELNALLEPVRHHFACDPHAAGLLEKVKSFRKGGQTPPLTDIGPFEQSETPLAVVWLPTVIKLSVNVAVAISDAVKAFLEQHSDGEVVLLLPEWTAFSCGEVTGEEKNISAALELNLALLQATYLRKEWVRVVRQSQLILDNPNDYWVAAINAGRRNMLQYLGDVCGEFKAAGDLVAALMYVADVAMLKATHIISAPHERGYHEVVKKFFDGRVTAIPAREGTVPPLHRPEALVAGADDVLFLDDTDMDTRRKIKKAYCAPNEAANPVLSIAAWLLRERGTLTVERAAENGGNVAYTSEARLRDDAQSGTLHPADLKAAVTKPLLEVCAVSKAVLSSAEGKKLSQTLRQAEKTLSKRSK
Kind of experiment: Trypanosoma cruzi tyrosyl tRNA synthetase (TcYRS) _High Tyrosine SOP. Note: in the data most compounds retested in dose-response had high values. The format is functional. The following applies: 30 µM.

Experiment [8] concerns the target T4, Tyrosyl-tRNA synthetase, putative (Trypanosoma cruzi (strain CL Brener)). Put plainly: Trypanosoma cruzi tyrosyl tRNA synthetase (TcYRS) SOP. The format is functional. Conditions: 30 µM.
For experiment [9], the target named is Chromo domain-containing protein 1 (Saccharomyces cerevisiae (strain ATCC 204508 / S288c) (Baker's yeast)) (UniProt P32657). Put plainly: ScCHD-1 Enzyme Inhibition Assay. Note: in the data most compounds retested in dose-response had high values. The class given is functional. Conditions: 30 µM.
Chromo domain-containing protein 1 (Saccharomyces cerevisiae (strain ATCC 204508 / S288c) (Baker's yeast)), sequence (P32657 whole entry, the tested form may be a part): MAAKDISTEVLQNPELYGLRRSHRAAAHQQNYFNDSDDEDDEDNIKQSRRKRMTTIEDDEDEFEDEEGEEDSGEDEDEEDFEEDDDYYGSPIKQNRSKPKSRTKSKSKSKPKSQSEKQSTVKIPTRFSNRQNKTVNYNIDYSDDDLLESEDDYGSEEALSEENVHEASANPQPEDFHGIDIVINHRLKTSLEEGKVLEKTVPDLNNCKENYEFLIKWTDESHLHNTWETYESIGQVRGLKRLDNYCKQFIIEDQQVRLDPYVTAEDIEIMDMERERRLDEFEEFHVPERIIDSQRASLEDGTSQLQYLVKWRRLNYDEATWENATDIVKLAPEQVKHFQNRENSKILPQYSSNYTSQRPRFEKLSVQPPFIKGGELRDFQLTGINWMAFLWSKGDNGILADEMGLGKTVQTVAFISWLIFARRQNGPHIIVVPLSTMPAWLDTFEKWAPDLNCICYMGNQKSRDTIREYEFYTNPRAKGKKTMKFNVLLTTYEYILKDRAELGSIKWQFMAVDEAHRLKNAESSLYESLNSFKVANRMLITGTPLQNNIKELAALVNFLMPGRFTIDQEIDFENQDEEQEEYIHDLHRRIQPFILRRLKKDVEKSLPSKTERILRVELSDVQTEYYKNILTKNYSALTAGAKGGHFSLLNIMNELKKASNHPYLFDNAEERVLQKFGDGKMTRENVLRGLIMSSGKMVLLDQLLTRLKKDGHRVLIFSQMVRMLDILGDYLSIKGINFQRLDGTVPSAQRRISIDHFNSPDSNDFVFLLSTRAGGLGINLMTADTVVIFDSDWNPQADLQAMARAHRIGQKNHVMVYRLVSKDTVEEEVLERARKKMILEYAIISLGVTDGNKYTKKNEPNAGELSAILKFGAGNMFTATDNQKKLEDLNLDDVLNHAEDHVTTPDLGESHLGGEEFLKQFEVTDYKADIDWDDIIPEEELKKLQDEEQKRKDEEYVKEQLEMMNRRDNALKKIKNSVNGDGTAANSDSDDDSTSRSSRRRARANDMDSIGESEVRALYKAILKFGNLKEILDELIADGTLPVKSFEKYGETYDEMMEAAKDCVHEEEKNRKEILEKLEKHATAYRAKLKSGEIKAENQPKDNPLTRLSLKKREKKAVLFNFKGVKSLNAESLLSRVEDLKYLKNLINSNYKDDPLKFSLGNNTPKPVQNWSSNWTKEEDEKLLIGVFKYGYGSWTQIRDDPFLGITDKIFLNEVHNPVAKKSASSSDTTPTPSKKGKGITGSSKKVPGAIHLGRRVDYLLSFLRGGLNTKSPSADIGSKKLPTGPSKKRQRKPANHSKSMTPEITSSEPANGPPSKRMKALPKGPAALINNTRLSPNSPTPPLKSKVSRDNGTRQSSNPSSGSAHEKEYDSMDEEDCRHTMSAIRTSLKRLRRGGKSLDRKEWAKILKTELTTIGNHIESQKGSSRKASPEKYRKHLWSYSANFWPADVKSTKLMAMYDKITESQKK

Sialic acid-binding Ig-like lectin 9 (Homo sapiens), sequence (Q9Y336 whole entry): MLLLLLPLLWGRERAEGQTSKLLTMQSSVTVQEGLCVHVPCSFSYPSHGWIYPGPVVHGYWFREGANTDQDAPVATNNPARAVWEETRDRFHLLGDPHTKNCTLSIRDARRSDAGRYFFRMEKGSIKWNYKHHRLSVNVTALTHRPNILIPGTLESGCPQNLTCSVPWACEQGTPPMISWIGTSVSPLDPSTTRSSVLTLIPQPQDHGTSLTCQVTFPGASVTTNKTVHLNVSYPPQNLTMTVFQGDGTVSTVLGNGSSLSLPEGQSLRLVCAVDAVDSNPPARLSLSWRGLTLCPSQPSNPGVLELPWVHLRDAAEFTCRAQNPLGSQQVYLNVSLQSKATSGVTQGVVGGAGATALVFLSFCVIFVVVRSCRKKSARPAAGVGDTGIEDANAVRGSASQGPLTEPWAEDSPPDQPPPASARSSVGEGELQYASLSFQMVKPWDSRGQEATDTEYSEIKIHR
Protein translocase subunit SecA (Escherichia coli (strain K12)), sequence (P10408 whole entry): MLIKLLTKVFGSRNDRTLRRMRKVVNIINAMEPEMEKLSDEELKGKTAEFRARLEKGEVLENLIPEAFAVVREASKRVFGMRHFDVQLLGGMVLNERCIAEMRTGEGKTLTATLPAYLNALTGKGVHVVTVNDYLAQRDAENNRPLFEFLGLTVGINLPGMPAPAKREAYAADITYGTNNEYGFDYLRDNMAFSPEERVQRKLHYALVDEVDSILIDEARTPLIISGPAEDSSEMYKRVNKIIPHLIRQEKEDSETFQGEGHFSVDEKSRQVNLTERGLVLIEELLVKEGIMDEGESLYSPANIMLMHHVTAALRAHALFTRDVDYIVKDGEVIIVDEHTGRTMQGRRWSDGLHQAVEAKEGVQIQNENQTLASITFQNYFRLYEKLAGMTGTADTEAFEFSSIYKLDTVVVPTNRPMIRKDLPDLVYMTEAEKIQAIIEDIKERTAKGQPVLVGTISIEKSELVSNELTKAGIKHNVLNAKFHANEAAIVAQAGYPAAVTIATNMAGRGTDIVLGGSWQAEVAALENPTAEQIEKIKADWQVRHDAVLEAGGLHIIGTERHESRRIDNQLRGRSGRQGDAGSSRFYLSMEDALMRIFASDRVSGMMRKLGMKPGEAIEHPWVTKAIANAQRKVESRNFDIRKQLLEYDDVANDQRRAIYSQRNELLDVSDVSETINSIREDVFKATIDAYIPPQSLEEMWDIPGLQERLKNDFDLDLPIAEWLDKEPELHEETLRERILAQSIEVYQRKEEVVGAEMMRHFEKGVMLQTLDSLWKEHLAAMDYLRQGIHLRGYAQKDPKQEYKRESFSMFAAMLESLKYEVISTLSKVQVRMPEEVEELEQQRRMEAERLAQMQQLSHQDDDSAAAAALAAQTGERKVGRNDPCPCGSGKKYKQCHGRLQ

Regarding `CC(C)N1CC(C(=O)NCCc2csc(-c3ccncc3)n2)CC1=O` (stereo unspecified), the Percent Effect in experiment [1] was -0.366%; in experiment [2], 20.8%; in experiment [3], 5.98%; in [4] it was -0.897%; in the experiment with Trypanosoma cruzi, 2.26%; in experiment [5] it was -11%. For the same compound, the Percent Effect in [6] was 14.3%; in the experiment filed under Homo sapiens, 21%; in [7] it was 6.45%; in [8] it was 16.1%; in experiment [9] it was -6.34%.

`Cn1cc(CN2CC[C@H]3O[C@H](C(=O)NCc4ccco4)CC[C@H]32)cn1`: the Percent Effect is -0.286% in [1]; 5.33% in [2]; -3.22% in [3]; -1.09% in [4]; -7.14% in the experiment on Trypanosoma cruzi; -53.2% in [5]. The Percent Effect was 6.67% in [6]; -2.52% in the experiment listed under Homo sapiens; 1.04% in experiment [7]; 12.5% in experiment [8]; -5.84% in experiment [9].

With `CN(C)c1nc2c(c(N3CCC(O)CC3)n1)CN(CC1CCNC1)CC2` (stereo unspecified), the Percent Effect in experiment [1] is -1.69%; in experiment [2] it was 10.8%; in experiment [3], -1.59%; in experiment [4], 10.5%; with Trypanosoma cruzi, 0.193%; in experiment [5] it was 0.476%. Further, the Percent Effect is 10.9% in experiment [6]; 2.62% in the experiment filed under Homo sapiens; 12.2% in experiment [7]; 19.5% in experiment [8]; -4.09% in experiment [9].

As for `Cc1cc(CN2CCc3nn(C(C)C)c(=O)cc3C2)no1`, the Percent Effect is -6.46% in experiment [1]; 0% in experiment [2]; -5.64% in [3]; 2.16% in experiment [4]; -0.781% in the experiment on Trypanosoma cruzi; 0.833% in [5]. In addition, the Percent Effect in [6] is 14.1%; in the experiment listed under Homo sapiens it was -0.957%; in experiment [7] it was 7.92%; in [8] it was 8.54%; in experiment [9], -7.52%.

On to `CCC(C)(C)NC(=O)Cn1nc(C)nc1-c1cccc(C)c1`, for which the Percent Effect in experiment [1] was -4.79%; in experiment [2], 20.8%; in experiment [3], 3.98%; in experiment [4] it was -4.39%; in the experiment with Trypanosoma cruzi it was -3%; in experiment [5] it was 1.07%. The Percent Effect was 7.26% in [6]; 14.5% in the experiment listed under Homo sapiens; 9.71% in experiment [7]; 21.9% in experiment [8]; -6.87% in [9].

As to `N#Cc1cc(NC(=O)c2ccccc2)ccc1N1CCC(O)CC1`, the Percent Effect is -0.198% in experiment [1]; 10.8% in experiment [2]; -7.93% in experiment [3]; 6.67% in experiment [4]; 2.51% with Trypanosoma cruzi; 9.05% in experiment [5]. Further, the Percent Effect in [6] was 10%; in the experiment filed under Homo sapiens, -5.21%; in experiment [7], 1.59%; in [8], 9.76%; in experiment [9] it was -2.82%.

`Cc1cc(CN2CCCC2c2noc(C3CC3)n2)c2ccccc2n1` (stereo unspecified): the Percent Effect was 1.53% in [1]; -16.2% in experiment [2]; -1.25% in [3]; 5.64% in [4]; -1.39% in the experiment on Trypanosoma cruzi; 9.8% in experiment [5]. Besides, the Percent Effect in experiment [6] was -4.49%; in the experiment listed under Homo sapiens it was 94.8%; in experiment [7], 11.9%; in [8], 3.66%; in [9], 12.8%.

In the case of `CCSCCC(=O)Nc1ncn(CC(=O)NCc2ccccc2)n1`, the Percent Effect in experiment [1] is -4.92%; in experiment [2] it was 16%; in [3], -4.62%; in experiment [4], 16.7%; with Trypanosoma cruzi, 8.86%; in [5], 3.65%. Besides, the Percent Effect is 25.1% in experiment [6]; 5.59% in the experiment filed under Homo sapiens; 12.6% in experiment [7]; 28.4% in experiment [8]; -2.42% in [9].

For `COCC(=O)N(C)Cc1cccc(Cl)c1`, the Percent Effect in experiment [1] is -4%; in [2], 10.5%; in [3], -1.75%; in [4], -3.18%; in the experiment on Trypanosoma cruzi it was 4.19%; in [5], 0%. Moreover, the Percent Effect is 2.78% in experiment [6]; 4.21% in the experiment filed under Homo sapiens; 1.06% in [7]; 13% in experiment [8]; -4.61% in experiment [9].

As for `Cn1cnc2c1C(COCC1CCOCC1)CN(C1CCOCC1)C2` (stereo unspecified), the Percent Effect is -3.42% in experiment [1]; 13.3% in experiment [2]; 10.9% in [3]; 4.02% in experiment [4]; -2.76% in the experiment with Trypanosoma cruzi; 3.96% in [5]. In addition, the Percent Effect in experiment [6] was 6.96%; in the experiment filed under Homo sapiens it was -11.2%; in experiment [7] it was 5.32%; in experiment [8], 11.5%; in experiment [9] it was -4.46%.

On to `CC(O)CN1CCN(C(=O)c2ccn(-c3cccc(Cl)c3)n2)CC1` (stereo unspecified), for which the Percent Effect is -5.56% in experiment [1]; -2.6% in experiment [2]; 12.7% in experiment [3]; -7.86% in [4]; -6.93% with Trypanosoma cruzi; 1.07% in experiment [5]. Also, the Percent Effect was 1.18% in [6]; 26.4% in the experiment filed under Homo sapiens; -1.94% in [7]; -9.76% in experiment [8]; -1.68% in [9].
